Measurements reported in PubChem BioAssay (NCI).
This is part of a sample that, as a whole, favours compounds with a hit. Of some 83,000 tested, about 20% had one in any assay.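 Interpretation: 100, growth as untreated; towards 0, rising growth inhibition; 0, no net growth; 0 to -100, cell death. Compounds scoring below 10 were considered active.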 A number with no mark means an inactive call. Activity calls are given as the source filed them.

Assays:
Experiment in all cases: NCI-60 one-dose screen, 48 h (100 = growth as untreated, 0 = no growth, -100 = all killed)
Details in all cases: 10 µM unless noted
HCT-15 colon = system: HCT-15 colon
HT29 colon = system: HT29 colon
SNB-75 CNS = system: SNB-75 CNS
SNB-19 CNS = system: SNB-19 CNS
U251 CNS = system: U251 CNS
PC-3 prostate = system: PC-3 prostate
SK-MEL-5 melanoma = system: SK-MEL-5 melanoma
UACC-62 melanoma = system: UACC-62 melanoma
LOX IMVI melanoma = system: LOX IMVI melanoma
SK-MEL-28 melanoma = system: SK-MEL-28 melanoma

Row | SMILES | growth (HCT-15 colon) | growth (HT29 colon) | growth (SNB-75 CNS) | growth (SNB-19 CNS) [%] | growth (U251 CNS) | growth (PC-3 prostate) | growth (SK-MEL-5 melanoma) | growth (UACC-62 melanoma) | growth (LOX IMVI melanoma) | growth (SK-MEL-28 melanoma) [%]
1 | Cc1cnc(-c2ccc(-c3ccc(NC(=O)Nc4c(F)cc(F)cc4F)cc3F)c3c2C(=O)NC3)[nH]1 | 49.4% | 27% | 17.3% | 41.9 | 8.19% (active) | 39.7% | 38.5% | 0.806% (active) | 32.9% | 39.1
2 | Nc1c(C(=O)Nc2ccccn2)sc2nc3c(cc12)CCCC3 | 27.4% | 21.7% | 38.1% | 45.7 | 33.2% | 64.9% | 26.3% | 41.2% | 41.5% | 64.8
3 | C#C[C@@]1(O)[C@@H](CO)O[C@@H](n2cc(F)c3c(N)ncnc32)[C@@H]1O | -5.29% (active) | 5.9% (active) | -34.3% (active) | 20.7 | 8.64% (active) | 5.02% (active) | -86.9% (active) | -51.9% (active) | -66.3% (active) | 45.2
4 | COc1ccc(OCC(=O)OC(C)C)cc1 | 98.4% | 101% | 85% | 99.2 | 104% | 103% | 96.4% | 96.6% | 87.2% | 102
5 | Nc1c(C(=O)Nc2cccc3ccccc23)sc2nc3c(cc12)CCCCCC3 | 24.6% | 0.156% (active) | 10.6% | 27.8 | 14.4% | 35.1% | 45.6% | 32.4% | 49.1% | 65.8
6 | COc1ccccc1-c1ccc2nc(NC(=O)Nc3cc(C(F)(F)F)cc(C(F)(F)F)c3)sc2c1 | 9.74% (active) | 4.76% (active) | 8.11% (active) | 25.1 | 12.5% | 13.5% | -86.1% (active) | 10.8% | 5.02% (active) | 31.1
7 | CC1(C)Cc2c(Br)c(Br)c(Br)c(OCC(O)CN3CCOCC3)c2O1 (stereo not given) | 88.2% | 64.6% | 94% | 100 | 93.5% | 9.22% (active) | 66.5% | 94.6% | 87.1% | 137
8 | CCC[S@](=O)c1ccc2nc(NC(=O)OC)[nH]c2c1 | 98.9% | 79.2% | 86.2% | 95.2 | 89.1% | 89.8% | 98.7% | 89.8% | 96.5% | 107
9 | Cc1cccc(C)c1Nc1nnc(-c2ccc(F)cc2)o1 | 110% | 111% | 80.2% | 104 | 104% | 98.6% | 98.9% | 103% | 95.1% | 100
10 | Oc1ccc(CNNc2ccnc3c(O)cccc23)c2cccnc12 | 23.9% | 73.8% | 54.9% | 29.7 | 25.8% | 29.7% | -20.2% (active) | 24.6% | 16.4% | 49.7
11 | COc1cccc(NC(=O)Nc2ccc(Nc3ncnc4[nH]c(C)c(C)c34)cc2)c1 | 94.1% | 95.5% | 82.2% | 98.5 | 90.3% | 93.9% | 102% | 96.6% | 99.7% | 104
12 | Nc1ccc(C2=NN(C(=O)c3cc(-c4ccc(Cl)cc4)nc4ccccc34)C(c3ccccc3)C2)cc1 (stereo not given) | 25.5% | 12.2% | 40.2% | 34.1 | 40.1% | 26.8% | 25.9% | 38.9% | 42.5% | 58.8
13 | CCc1c(C(=O)N[C@@H](C(=O)OCc2ccccc2)C(C)O)[nH]c2ccc(Cl)cc12 (stereo not given in full) | 79.3% | 72.8% | 19.9% | 83.6 | 36.3% | 82.1% | 84.1% | 91.4% | 81.1% | 100
14 | COC(=O)/C=C/c1cc(OC)c2c(c1)[C@@H](C(=O)OC)[C@H](c1ccc(OC)c(OC)c1)O2 | 32.2% | 11% | -3.43% (active) | 35 | 25.1% | 32.9% | 9.73% (active) | 33.6% | 51.1% | 63.4
